In the library only some 3.5% were active in any assay of this set; here they are far more common.
mHTT-CaM PPI inh = disrupts binding of mutant huntingtin to calmodulin; P42858; actives 3.6% (n = 190,000); inhibition, % at 15 µM; AID 1671202; AlphaScreen His-mHTT/GST-CaM binding, luminescence;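 also: 0% = both proteins with DMSO and 100% = one protein alone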
Pf apPOL inh = Pf-apPOL DNA polymerase inhibition | Recombinant Pf-apPOL, molecular beacon fluorescence, 1.5 h | actives 0.25% (n = 210,000) | inhibition, % at 10 µM
* = called active by the depositor; i = inactive; / = no result given; + = active, no number. Rule as the data show it: active = inhibition above about 50%; inactive = the rest.

SMILES	mHTT-CaM PPI inh	Pf apPOL inh
Cc1cccc(C(=O)N2CCc3c(c(C(=O)NCc4ccccc4)nn3C)C2)c1	88.3*	-12.0
OC(COc1ccc(Br)cc1)CN1CCN(c2ccccn2)CC1 (configuration not stated)	3.7	3.0
Cc1cccc(NCc2ccc([N+](=O)[O-])cc2)c1	39.2	-1.1
COc1ccccc1C1=NN(C(=O)CN2CCC(C)CC2)C(c2cccc(F)c2)C1 (configuration not stated)	22.3	-6.6
Cc1cccc(-n2c(=O)n(C3CC3)c(=O)c3c2ncn3Cc2ccccc2)c1	9.3	-1.3
O=C1Nc2ccccc2/C1=N\N1C(=O)C2C=CC=CC2C1=O (configuration not stated)	i	/
CN(C)c1ccc(C2(c3ccc(N(C)C)cc3)OC(=O)c3ccccc32)cc1	86.0*	0.9
Cc1cc(NS(=O)(=O)c2ccc(NC(=O)c3cccs3)cc2)no1	-3.9	-4.0
Cc1ccc(-c2cc(C(=O)N3CCCCCC3)ccn2)s1	3.7	-5.4
OC(CSCc1cccc(C(F)(F)F)c1)C(O)CSCc1cccc(C(F)(F)F)c1 (configuration not stated)	100.1*	/
COc1cccc2cc(C(=O)Nc3ccc(N4CCCN(C(=O)C5CC5)CC4)cc3)oc12	60.6*	4.4
NC(CS(=O)(=O)c1cccs1)=NOC(=O)Nc1ccc(Cl)cc1	/	-5.4
CCC1CCCCN1C(=O)c1nn2c(c1Cl)NC(c1ccccc1)CC2C(F)(F)F (configuration not stated)	87.0*	-5.5
Cc1cc2[nH]c(C(=O)Nc3ccccc3C)c(CN3CCOCC3)c2s1	50.5*	-3.0
CC(=O)c1cccc(NS(=O)(=O)c2ccc(F)cc2)c1	3.7	-5.9
O=C(C1CCN(c2nnc(-c3ccccc3)o2)CC1)N1CCCCC1	-2.2	-6.6
CC(C)=CCC/C(C)=C/CC(C)(C)CNCCN1CCNCC1	85.0*	-5.3
COc1ccc(C2=NN(c3nc4ccccc4s3)C(=O)/C2=C\N(C)C)cc1	73.0*	-1.3
CCNC(=O)N1CCCC1c1nc2cc(-c3ccc(N(C)C)cc3)ccc2o1 (configuration not stated)	84.0*	-3.2
CC1(C)C2CCC1(C)C(OCC(O)CN1CCN(c3ccccc3)CC1)C2 (configuration not stated)	51.7*	-0.3
O=C1Nc2ccccc2/C1=N\N1CCN(C2c3ccccc3-c3ccccc32)CC1	+	/
CCN(CC)C(=O)CSc1nc2n[nH]c(C)c2c(=N)n1-c1ccc(Oc2ccccc2)cc1	13.0	-3.2
COc1cccc(C2NC(=S)NC3=C2C(=O)CCC3)c1 (configuration not stated)	-0.8	1.9
Cc1ccccc1Cn1cc(SCC(=O)N2CCCCC2)c2ccccc21	86.0*	2.8
COc1ccccc1NC(=O)c1cc2c(n1C)CCN(Cc1ccc(C)cc1)C2	24.9	-3.9
SMILES	mHTT-CaM PPI inh	Pf apPOL inh
CC1=NN(c2ccccc2)C(=O)/C1=C/c1cccnc1	4.0	-3.2
CCOCCCNC(=O)N1CCCC1c1cc(C)no1 (configuration not stated)	-7.5	-0.4
C=CCOc1ccccc1CNc1ccc(C)cc1	54.2*	-0.2
CNC(=O)C1CN(C(=O)Nc2ccc(C(F)(F)F)cc2)CC12CCCC2 (configuration not stated)	-4.7	-5.6
O=C(O)C1CC(=O)N(Cc2ccc(Cl)cc2)C(=Nc2ccc(Cl)cc2)S1 (configuration not stated)	27.0	-13.1
Cc1ccccc1CNc1ccc2c(c1)OCO2	90.9*	5.6
Cc1ccc(Cl)cc1NC=CC(=O)c1ccc(Cl)cc1	1.0	-8.1
CCN(C)c1cc2c(c3c1ccn3C)C1CCC2C1 (configuration not stated)	53.0*	-7.2
COc1ccc(-c2nc3cc(NC(=O)C4CCCCC4)ccc3o2)cc1OC	8.0	-9.3
O=C(NCCOc1ccccc1-c1ccccc1)c1ccco1	-0.5	-1.3
CC(C)(C)CC(C)(C)N=C1Nc2ccccc2N[C@]12C[C@H]1CCCC(=O)N3CC[C@@H](C2)[C@@H]13	49.1	-6.1
C=CCOc1ccc(/C=C2/SC(=Nc3ccccc3)NC2=O)cc1OC	30.0	-7.4

Assay outcomes from PubChem BioAssay.
